In the supplement of paper PMC13380429:

Experiments:
[1] = system: Vero E6 infected with SARS-CoV-2; assay: morphology score (similarity to uninfected cells); higher = more like uninfected cells; conditions: 24 h
[2] = system: Vero E6 infected with SARS-CoV-2; assay: SARS-CoV-2 infection rate relative to infected DMSO; higher = more infection, active = 60 or less; conditions: 24 h

| SMILES | morphology score [1] | SARS-CoV-2 infection rate [2] |
| --- | --- | --- |
| Cc1nc(C)c(C)nc1C [chuanxiongzine] (10 µM) | -0.146 | 118% (inactive) |
| C/C=C1/[C@H](O[C@@H]2O[C@H](CO)[C@@H](O)[C@H](O)[C@H]2O)OC=C(C(=O)OC)[C@H]1CC(=O)OCCc1ccc(O)c(O)c1 [oleuropein] (10 µM) | -0.0158 | 112% (inactive) |
| C[C@H](NC(=O)C(C)(C)Oc1ccc(C(F)(F)F)cn1)[C@@H](Cc1ccc(Cl)cc1)c1cccc(C#N)c1 [taranabant] (10 µM) | 0.1 | 101% (inactive) |
| CC(C)C(=O)Nc1ccc([N+](=O)[O-])c(C(F)(F)F)c1 [flutamide] (10 µM) | -0.24 | 112% (inactive) |
| COC(=O)C1=C(C)NC(C)=C(C(=O)OCCN2CCN(C(c3ccccc3)c3ccccc3)CC2)C1c1cccc([N+](=O)[O-])c1 (stereo unspecified) [manidipine] (10 µM) | 0.247 | 91% (inactive) |
| CNC(=O)c1cc2c(cn1)[nH]c1ccccc12 (10 µM) | 0.241 | 85.5% (inactive) |
| Cc1ccc2c(=O)c3cccc(CC(=O)O)c3oc2c1C (10 µM) | -0.0879 | 114% (inactive) |
| O=C1CCc2ccc(OCCCCN3CCN(c4cccc(Cl)c4Cl)CC3)cc2N1 [aripiprazole] (10 µM) | -0.0119 | 103% (inactive) |
| CC1(N)CCN(c2cnc(-c3cccc(Cl)c3Cl)c(N)n2)CC1 (0.833333 µM) | 0.0281 | 112% (inactive) |
| CC(=O)NC[C@H]1CN(c2ccc(N3CCN(C(=O)CO)CC3)c(F)c2)C(=O)O1 [eperezolid] (10 µM) | 0.0417 | 112% (inactive) |
| CC(C)c1nnc(-c2ccc(-c3ccccc3)nc2)n1-c1cccc2nonc12 (10 µM) | -0.103 | 103% (inactive) |
| CCCc1nn(C)c2c(=O)[nH]c(-c3cc(S(=O)(=O)N4CCN(C)CC4)ccc3OCC)nc12 [sildenafil] (10 µM) | 0.056 | 109% (inactive) |
| N=C(N)N [guanidine] (0.833333 µM) | -0.293 | 118% (inactive) |
| C[C@@H](c1ncncc1F)[C@](O)(Cn1cncn1)c1ccc(F)cc1F [voriconazole] (10 µM) | 0.0199 | 101% (inactive) |
| C=CC(=O)Nc1cccc(Nc2nc(Nc3ccc(Oc4ccnc(C(=O)NC)c4)cc3)ncc2F)c1 (0.833333 µM) | 0.147 | 110% (inactive) |
| C=C1CC[C@@]2(O)[C@H]3Cc4ccc(O)c5c4[C@@]2(CCN3CC2CC2)[C@H]1O5 [nalmefene] (10 µM) | -0.0409 | 112% (inactive) |
| CC(C(=O)O)c1ccc(N2Cc3ccccc3C2=O)cc1 (stereo unspecified) [indoprofen] (10 µM) | -0.106 | 110% (inactive) |
| CC(C(=O)O)c1ccc2c(c1)CC(=O)c1ccccc1S2 (stereo unspecified) [zaltoprofen] (10 µM) | 0.241 | 104% (inactive) |
| C[C@H](CCC(=O)O)[C@H]1CC[C@H]2[C@@H]3[C@H](O)C[C@@H]4C[C@H](O)CC[C@]4(C)[C@H]3C[C@H](O)[C@]12C [cholic-acid] (10 µM) | 0.0109 | 110% (inactive) |
| CCC[C@@H]1C[C@@H](C(=O)N[C@@H]([C@H]2O[C@H](SC)[C@H](O)[C@@H](O)[C@H]2O)[C@@H](C)O)N(C)C1 [lincomycin] (10 µM) | -0.111 | 105% (inactive) |
| CCNCC(O)c1cccc(O)c1 (stereo unspecified) [etilefrine] (10 µM) | 0.131 | 100% (inactive) |
| Clc1ccc2c(NCCNc3ccnc4cc(Cl)ccc34)ccnc2c1 (10 µM) | 0.0758 | 108% (inactive) |
| CC(C)c1nc(N(C)S(C)(=O)=O)nc(-c2ccc(F)cc2)c1/C=C/[C@@H](O)C[C@@H](O)CC(=O)O [rosuvastatin] (0.833333 µM) | 0.322 | 99% (inactive) |
